For three compounds, outcome and AC50 results are on record in PubChem BioAssay (EPA / NIEHS).

Calls of active or inactive are those of the source. How the source made its calls: active means hit-call score of the fitted dose curve at least 0.9, where 1 is the maximum; inactive means score below 0.9.

Read-out in experiment [1]: Cyclin Dependent Kinase Inhibitor 1A (CDKN1A), CDKN1A (gene 1026)
Put plainly: LTEA_HepaRG_CDKN1A: Life Technologies and Expression Analysis (LTEA) Assay for Cyclin Dependent Kinase Inhibitor 1A (CDKN1A) using HepaRG (AID 2283450). Conditions: mRNA level, 48 h; actives raise or lower the signal. In short, it runs like this:
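Differentiated HepaRG cells in serum-free induction medium, exposed 48 h in duplicate to eight half-log concentrations up to 100 uM in 0.5% DMSO. mRNA measured by TaqMan qRT-PCR, normalized to ACTB, GAPDH, POLR2A; bidirectional fit versus DMSO.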

Read-out in experiment [2]: Cyclin D1 (CCND1), CCND1 (gene 595)
Put plainly: LTEA_HepaRG_CCND1: Life Technologies and Expression Analysis (LTEA) Assay for Cyclin D1 (CCND1) using HepaRG (AID 2283451). As to conditions: mRNA level, 48 h; actives raise or lower the signal. In short, it runs like this: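 Differentiated HepaRG cells exposed 48 h in serum-free induction medium to eight half-log concentrations from 100 uM top, 0.5% DMSO, duplicates. CCND1 mRNA measured by Fluidigm TaqMan qRT-PCR, normalised to ACTB, GAPDH, POLR2A; bidirectional fit.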

Read-out in experiment [3]: catalase (CAT), CAT (gene 847)
Put plainly: LTEA_HepaRG_CAT: Life Technologies and Expression Analysis (LTEA) Assay for catalase (CAT) using HepaRG (AID 2283452). Conditions: mRNA level, 48 h; actives raise or lower the signal. The gist of the method:
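Differentiated HepaRG cells in serum-free induction medium were dosed 48 h in duplicate, eight half-log concentrations from 100 uM in 0.5% DMSO. Transcript measured by TaqMan qRT-PCR, normalised to ACTB/GAPDH/POLR2A, fitted bidirectionally against DMSO.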

Read-out in experiment [4]: flavin-containing dimethylaniline monooxygenases 3 (FMO3), FMO3 (gene 2328)
Put plainly: LTEA_HepaRG_FMO3: Life Technologies and Expression Analysis (LTEA) Assay for flavin-containing dimethylaniline monooxygenases 3 (FMO3) using HepaRG (AID 2283453).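 On AC50: FMO3 transcript by TaqMan qRT-PCR normalized to ACTB GAPDH and POLR2A.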 Conditions: mRNA level, 48 h; actives raise or lower the signal. The gist of the method: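 HepaRG, 48 h exposure, 8-pt half-log series from 100 uM, 0.5% DMSO vehicle, duplicates; FMO3 transcript by Fluidigm TaqMan qRT-PCR, housekeeping-normalized; gain/loss fit vs DMSO.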

Read-out in experiment [5]: CFLAR gene, CFLAR (gene 8837)
The experiment in a line: LTEA_HepaRG_CFLAR: Life Technologies and Expression Analysis (LTEA) Assay for CFLAR gene using HepaRG (AID 2283455). As to conditions: mRNA level, 48 h; actives raise or lower the signal. The gist of the method:
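HepaRG cells were plated for 48 h, switched to serum-free induction medium, then exposed in duplicate for 48 h to 8 concentrations (top 100 uM, half-log steps, 0.5% DMSO). CFLAR mRNA was measured by qRT-PCR, normalized to ACTB, GAPDH and POLR2A.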

Read-out in experiment [6]: Forkhead box O1 (FOXO1), FOXO1 (gene 2308)
The experiment in a line: LTEA_HepaRG_FOXO1: Life Technologies and Expression Analysis (LTEA) Assay for Forkhead box O1 (FOXO1) using HepaRG (AID 2283456). As to conditions: mRNA level, 48 h; actives raise or lower the signal. The gist of the method: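 Differentiated human HepaRG cells in serum-free induction medium were exposed in duplicate for 48 h to eight half-log concentrations (top 100 uM, 0.5% DMSO). FOXO1 mRNA was measured by TaqMan qRT-PCR, normalised to ACTB, GAPDH and POLR2A, and fitted bidirectionally against DMSO.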

Read-out in experiment [7]: growth arrest and DNA damage 45 (GADD45A), GADD45A (gene 1647)
Put plainly: LTEA_HepaRG_GADD45A: Life Technologies and Expression Analysis (LTEA) Assay for growth arrest and DNA damage 45 (GADD45A) using HepaRG (AID 2283458). Conditions: mRNA level, 48 h; actives raise or lower the signal. In short, it runs like this:
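Differentiated HepaRG cells were exposed in duplicate for 48 h in serum-free induction medium to 8-point half-log concentrations up to 100 uM in 0.5% DMSO. GADD45A mRNA was measured by TaqMan qRT-PCR, normalized to ACTB, GAPDH and POLR2A, with bidirectional fitting versus DMSO.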

Read-out in experiment [8]: Forkhead box O3 (FOXO3), FOXO3 (gene 2309)
The experiment in a line: LTEA_HepaRG_FOXO3: Life Technologies and Expression Analysis (LTEA) Assay for Forkhead box O3 (FOXO3) using HepaRG (AID 2283459). As to conditions: mRNA level, 48 h; actives raise or lower the signal. The gist of the method:
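Differentiated human HepaRG cells in serum-free induction medium were exposed in duplicate for 48 h to eight half-log concentrations up to 100 uM in 0.5% DMSO. FOXO3 mRNA was quantified by qRT-PCR, normalized to ACTB, GAPDH and POLR2A, with bidirectional fitting versus DMSO.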

Read-out in experiment [9]: ABC Transporter (ABCB1), ABCB1 (gene 5243)
Put plainly: LTEA_HepaRG_ABCB1: Life Technologies and Expression Analysis (LTEA) Assay for ABC Transporter (ABCB1) using HepaRG (AID 2283460). As to conditions: mRNA level, 48 h; actives raise or lower the signal. In short, it runs like this:
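Differentiated human HepaRG cells, plated 48 h then switched to serum-free induction medium, were exposed in duplicate to eight half-log concentrations up to 100 uM in 0.5% DMSO for 48 h. ABCB1 mRNA was measured by TaqMan qRT-PCR, normalized to ACTB/GAPDH/POLR2A.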

Read-out in experiment [10]: ABC Transporter (ABCC3), ABCC3 (gene 8714)
Put plainly: LTEA_HepaRG_ABCC3: Life Technologies and Expression Analysis (LTEA) Assay for ABC Transporter (ABCC3) using HepaRG (AID 2283462). As to conditions: mRNA level, 48 h; actives raise or lower the signal. The gist of the method: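 Differentiated human HepaRG cells exposed 48 h in serum-free induction medium, 0.5% DMSO vehicle, 8-point half-log series to 100 uM in duplicate. ABCC3 mRNA by qRT-PCR, normalised to ACTB, GAPDH, POLR2A; bidirectional fit vs DMSO.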

Read-out in experiment [11]: ABC Transporter (ABCB11), ABCB11 (gene 8647)
Put plainly: LTEA_HepaRG_ABCB11: Life Technologies and Expression Analysis (LTEA) Assay for ABC Transporter (ABCB11) using HepaRG (AID 2283463). Conditions: mRNA level, 48 h; actives raise or lower the signal. The gist of the method:
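Differentiated human HepaRG cells were exposed for 48 h in serum-free induction medium to eight half-log concentrations up to 100 uM in 0.5% DMSO. ABCB11 mRNA was quantified by qRT-PCR, normalized to ACTB, GAPDH and POLR2A, and fitted bidirectionally versus DMSO.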

Read-out in experiment [12]: ABC Transporter (ABCC2), ABCC2 (gene 1244)
Put plainly: LTEA_HepaRG_ABCC2: Life Technologies and Expression Analysis (LTEA) Assay for ABC Transporter (ABCC2) using HepaRG (AID 2283464). Conditions: mRNA level, 48 h; actives raise or lower the signal. In short, it runs like this:
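Differentiated HepaRG cells in serum-free induction medium exposed 48 h to eight half-log concentrations up to 100 uM, 0.5% DMSO, in duplicate. ABCC2 mRNA measured by qRT-PCR (TaqMan, Fluidigm), normalized to ACTB, GAPDH and POLR2A. Fitted in both directions against DMSO.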

Read-out in experiment [13]: Broad substrate specificity ATP-binding cassette transporter ABCG2 (Homo sapiens) (UniProt Q9UNQ0)
The experiment in a line: LTEA_HepaRG_ABCG2: Life Technologies and Expression Analysis (LTEA) Assay for ABC Transporter (ABCG2) using HepaRG (AID 2283465). Conditions: mRNA level, 48 h; actives raise or lower the signal. The gist of the method:
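Differentiated HepaRG cells in serum-free induction medium were exposed for 48 h, in duplicate, to eight half-log concentrations up to 100 uM in 0.5% DMSO. ABCG2 mRNA was measured by TaqMan qRT-PCR, normalized to ACTB, GAPDH and POLR2A, and fitted bidirectionally versus DMSO.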

Read-out in experiment [14]: ATP-citrate lyase (ACLY), ACLY (gene 47)
Put plainly: LTEA_HepaRG_ACLY: Life Technologies and Expression Analysis (LTEA) Assay for ATP-citrate lyase (ACLY) using HepaRG (AID 2283466). Conditions: mRNA level, 48 h; actives raise or lower the signal. In short, it runs like this: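 Differentiated human HepaRG cells in serum-free induction medium exposed 48 h, in duplicate, to eight half-log concentrations from 100 uM top in 0.5% DMSO; ACLY mRNA measured by qRT-PCR, normalized to ACTB, GAPDH, POLR2A, fitted bidirectionally versus DMSO.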

Read-out in experiment [15]: Peroxisomal acyl-coenzyme A oxidase 1 (ACOX1) gene, ACOX1 (gene 51)
Put plainly: LTEA_HepaRG_ACOX1: Life Technologies and Expression Analysis (LTEA) Assay for Peroxisomal acyl-coenzyme A oxidase 1 (ACOX1) gene using HepaRG (AID 2283467). As to conditions: mRNA level, 48 h; actives raise or lower the signal. The gist of the method:
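Differentiated human HepaRG cells were exposed in duplicate for 48 h in serum-free induction medium to eight half-log concentrations up to 100 uM in 0.5% DMSO. ACOX1 mRNA was then quantified by TaqMan qRT-PCR, normalized to ACTB, GAPDH and POLR2A.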

Read-out in experiment [16]: Alkaline Phosphatase, Placental (ALPP) gene, ALPP (gene 250)
The experiment in a line: LTEA_HepaRG_ALPP: Life Technologies and Expression Analysis (LTEA) Assay for Alkaline Phosphatase, Placental (ALPP) gene using HepaRG (AID 2283468). As to conditions: mRNA level, 48 h; actives raise or lower the signal. In short, it runs like this: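 HepaRG cells plated 48 h, then exposed in duplicate for 48 h in serum-free induction medium to 8-point half-log series from 100 uM in 0.5% DMSO. ALPP mRNA by TaqMan qRT-PCR, normalized to ACTB/GAPDH/POLR2A; bidirectional fit versus DMSO.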

Read-out in experiment [17]: Bcl-2 (BAD) gene, BAD (gene 572)
Put plainly: LTEA_HepaRG_BAD: Life Technologies and Expression Analysis (LTEA) Assay for Bcl-2 (BAD) gene using HepaRG (AID 2283469). Conditions: mRNA level, 48 h; actives raise or lower the signal. The gist of the method:
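Differentiated human HepaRG cells in serum-free induction medium were exposed in duplicate for 48 h to eight concentrations (top 100 uM, half-log steps, 0.5% DMSO). BAD mRNA was quantified by qRT-PCR normalised to ACTB, GAPDH and POLR2A, with bidirectional fitting versus DMSO.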

Read-out in experiment [18]: Cytochrome P450 (CYP1A1), CYP1A1 (gene 1543)
The experiment in a line: LTEA_HepaRG_CYP1A1: Life Technologies and Expression Analysis (LTEA) Assay for Cytochrome P450 (CYP1A1) using HepaRG (AID 2283454). As to conditions: mRNA level, 48 h; actives raise or lower the signal. In short, it runs like this: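 Differentiated human HepaRG cells, after 48 h plating, exposed in duplicate for 48 h in serum-free induction medium to 8 half-log concentrations up to 100 uM in 0.5% DMSO. CYP1A1 mRNA by qRT-PCR, normalized to ACTB/GAPDH/POLR2A; bidirectional fit versus DMSO.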

Experiment [19] is described as follows: CEETOX_H295R_TESTO: CeeTox H295R High-throughput Steroidogenesis Assay for Testosterone (TESTO) (AID 2283457). Conditions: actives raise or lower the signal. The gist of the method:
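H295R adrenal cells, passage ≤10, exposed to chemicals for 48 h. Testosterone in medium measured by MTBE extraction and HPLC-MS/MS against a 7-point standard curve. Bidirectional fit versus DMSO; MTT viability checked in the same wells.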

Read-out in experiment [20]: growth arrest and DNA damage 45 (GADD45B), GADD45B (gene 4616)
The experiment in a line: LTEA_HepaRG_GADD45B: Life Technologies and Expression Analysis (LTEA) Assay for growth arrest and DNA damage 45 (GADD45B) using HepaRG (AID 2283461). As to conditions: mRNA level, 48 h; actives raise or lower the signal. The gist of the method:
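Differentiated human HepaRG cells in serum-free induction medium exposed 48 h in duplicate to eight concentrations, top 100 uM, half-log steps, 0.5% DMSO. GADD45B mRNA by TaqMan qRT-PCR, normalized to ACTB, GAPDH, POLR2A; bidirectional fit versus DMSO.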

Sequence of Broad substrate specificity ATP-binding cassette transporter ABCG2 (Homo sapiens) (Q9UNQ0 whole entry, looked up): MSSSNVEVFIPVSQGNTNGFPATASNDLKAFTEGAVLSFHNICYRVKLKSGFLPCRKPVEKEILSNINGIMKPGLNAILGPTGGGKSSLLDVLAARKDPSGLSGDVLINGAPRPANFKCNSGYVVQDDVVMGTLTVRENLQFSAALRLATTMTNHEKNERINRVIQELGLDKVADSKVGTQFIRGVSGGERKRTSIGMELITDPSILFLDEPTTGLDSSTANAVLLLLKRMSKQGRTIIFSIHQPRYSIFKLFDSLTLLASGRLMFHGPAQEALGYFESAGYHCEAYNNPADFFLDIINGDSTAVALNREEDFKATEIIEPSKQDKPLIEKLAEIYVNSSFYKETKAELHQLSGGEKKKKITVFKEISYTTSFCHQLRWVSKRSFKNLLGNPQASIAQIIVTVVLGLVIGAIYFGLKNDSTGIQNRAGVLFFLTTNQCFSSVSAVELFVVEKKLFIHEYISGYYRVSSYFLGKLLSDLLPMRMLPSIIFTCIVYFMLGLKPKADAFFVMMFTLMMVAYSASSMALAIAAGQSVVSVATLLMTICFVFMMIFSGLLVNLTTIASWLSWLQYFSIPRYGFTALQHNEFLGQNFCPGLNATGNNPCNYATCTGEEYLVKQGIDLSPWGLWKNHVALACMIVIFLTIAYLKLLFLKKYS

Turning to `CC(=O)[C@@]1(O)CC[C@H]2[C@@H]3CCC4=CC(=O)CC[C@]4(C)[C@H]3CC[C@@]21C`, the compound was called inactive in [1], in [2], in [3], in experiment [4], in experiment [5] and in experiment [6]. For the same compound, the outcome in experiment [7], in [8], in experiment [9], in [10], in experiment [11] and in experiment [12] was inactive. For the same compound, the outcome in experiment [13], in experiment [15], in [16] and in experiment [17] was inactive. Also, the AC50 in experiment [14] was 39.6 µM (active).

`CCN(CC)CCOc1ccc(C(=C(Cl)c2ccccc2)c2ccccc2)cc1`: the compound was called inactive in experiment [1], in experiment [2], in experiment [18], in [5], in experiment [6] and in [19]. Further, the call in [7], in experiment [8], in experiment [20], in experiment [10], in [13] and in [14] was inactive. In addition, the AC50 is 42 µM (active) in [3]; 22 µM (active) in experiment [4]; 79.9 µM (active) in [9]; 24.9 µM (active) in experiment [11]; 67.3 µM (active) in [12]; 22.6 µM (active) in experiment [16].

Take `CC(COCC(C)OC(=O)c1ccccc1)OC(=O)c1ccccc1` (configuration not stated): the compound was classed as inactive in experiment [1], in experiment [2], in [3], in experiment [4], in experiment [5] and in experiment [6]. In addition, the compound was called inactive in [7], in experiment [8], in experiment [9], in experiment [20], in [10] and in [11]. In addition, the result in experiment [12], in [13], in experiment [14] and in experiment [17] was inactive. The AC50 in experiment [18] was 87.6 µM (active).
